To fix the notation:
B1: ENSMUSG00000034801.222|Sos2 (ssRNA)
RNA: GGGAGUUCUACAGUCCGACGAUCGCUUCGAUAUCCGCAUGCUAUGUAAGUCUGGAACAAAAGUGUCUUAUGGCAUAAGAACCAACUGCCAUUGUCAAACCUAUUAACUGUCUUUAAUCUCGUGUUAACUGAAAUUUUUGAAAAGUUUUUCCAGAUUAGUAAUAUUUAAACAGAAAAUACUUUAAAAAGCUUUAUUAAAUUUUUUAAUCAGGAUAAAGCUUUGCCAUUUGGAUACUAUCAUUCAAAGUGAUCAAGGUAUGUAUGUUAUGCUGAUAGUGCAGUAGCAGCCAUUGUAAAGUAGCCACUCUUGCGGUCGCACUAGUGUGGAAUUCUCGGGUGUCAAGG
B2: ENSMUSG00000061578.107|Ksr2|134:138;220:225 (ssRNA)
RNA: GGGAGUUCUACAGUCCGACGAUCGCUUCGAUAUCCGCAUGCUAGGCCUCUCUGGGGACCAGUCCCUGGCCUUCACCCUUCUCCCAUUUUGUAAGAACACUGUUCUAACUCACCUCAUGCCCACGCUACCCUGGGCAACUGGAGAACACCAUAGCGUUUCAGCUGAUGUGACAUUUGCACACACCUUUACCAGUUCACCAUCAUUCAUGGCUUCCCCCAAAGUCCCGAGUCCUGAGAACCGGGGCUGUGGCAAGAGAGUUCUGCACACAUCUCUCUGUGGGGCUAGCAAUGCCGGGGUUAAGUUCUCUUGCGGUCGCACUAGUGUGGAAUUCUCGGGUGUCAAGG
B3: ENSMUSG00000031028.253|Tub (ssRNA)
RNA: GGGAGUUCUACAGUCCGACGAUCGCUUCGAUAUCCGCAUGCUAAGCUCUUGCCUGUGUGCCAUCUGUGAGAAGCUUCUUGGAGCUGAGACACCAGAGGGAAGCAAAGAGCAUUUAGACAUUGCUUUUUGCUUUGAAAUAGAUAUGUUUGGAAACGCUAAGUAGAAGUUUAAAAAGUAGAGUCAUGUAGAGUCAUGCUUUGAAUAUGUGGGUCAUGCUUUAGAUAUGAAGAGGCUAUGCAGGUAAGGAGGCUGGAUUGAUGUAAAUGGAAGUAGUACUUUAAGAAAGCUCUAGAUUUCCCAGGUCUCUUGCGGUCGCACUAGUGUGGAAUUCUCGGGUGUCAAGG
B4: ENSMUSG00000031028.56|Tub|187:199;217:221 (ssRNA)
RNA: GGGAGUUCUACAGUCCGACGAUCGCUUCGAUAUCCGCAUGCUACCAAGGUCAACACACAUGCCCAGUCCUGGGUCAGUCCCCUGCUGCAGUGGUGUUAUCACACCGGAAAGCCUCUUCACCUGGAGGUACAGAGGGAGAGGAAGCACAAGCCUGGCUGCUGUGGCUCAGCCAUCCACUCAGCCUACGAGUCAGAGACAGUGGGUGUCCCGGGAAGCAGGGGUACAGUGACACACACACAUACUACAGGGCACUCAAGCUCAUACUAGAAAAAGCUCUGGUGGUCAGCAGAAAGCACUCCCACUCUCUUGCGGUCGCACUAGUGUGGAAUUCUCGGGUGUCAAGG
B5: ENSMUSG00000043670.83|Diras1 (ssRNA)
RNA: GGGAGUUCUACAGUCCGACGAUCGCUUCGAUAUCCGCAUGCUAAUCCCAGUCAGGCCCAGAGAGGUUACCUUGCCUCUCCAUCUCUGUCCCUGUGUGCCCAGCCAUGCCCACUGUCCCUGUCCCUCACAUUCUAUCACUGUGACCUCUGGGGAGUGCCCAUUGACCUCAUCUUCCUUCACUAAUAUCUUAUUUCUUUCACCUGAUCCUGUCCUUUCCCCGUGACCUCUGACCUGUGGCCUUCCCUGGGUCCAGAACACCCCUGUCCUCUCCUGUCUGCACACCAGGGUGGAUGGGCCCGAGGGCUCUUGCGGUCGCACUAGUGUGGAAUUCUCGGGUGUCAAGG
B6: ENSMUSG00000028439.194|Fam219a (ssRNA)
RNA: GGGAGUUCUACAGUCCGACGAUCGCUUCGAUAUCCGCAUGCUAAGCCUAUCUGUCCAGGGAACCAGAUUGGUGUCCGAGAUGAGGAAAUGGCUGUGGCCUGGGAAAUCAGUGAGAGGCCGCUUGGGAAUGAGAAUGCAGUGGACUGAAAGCACAGCCUGGCCAUCUGGAACCUGGGUUCUGGUCCCAGCCUCGGCAUUCUCCCUGAGCUCCUAAGCAAUUCCCAGGCUUCUCUAGGGCUUCAGUUCUCACAACUGGAAAAUAAAGAGUAGCUGACAUCACCGACAGAGUCUUUUCAUACCAGACUCUUGCGGUCGCACUAGUGUGGAAUUCUCGGGUGUCAAGG
B7: ENSMUSG00000031028.89|Tub (ssRNA)
RNA: GGGAGUUCUACAGUCCGACGAUCGCUUCGAUAUCCGCAUGCUAGUACAGGGCACUCAAGCUGUAUGUAGAAAAAGCUCUGGUGGUCAGCAGAAAGCACUCCCACUUCAAAAGGGCCCAUUAGGCCCAAAGGGGGUUAGGAGUGGUAGGGAUAGGUGCGUGGCAGGUCCCUGCUAGGAUUGCAGGGGCCUGGCCAUGUGUAUUAGCUGGAGGCUUAGAAUGCUAGCUCAUUUGUUGCUACAGAUUUGCCCAGUGCUUGCACACGUAAGAACCCAGCUCUCAAGGCCAAAUAUCUGAGUGGAUGGCUCUUGCGGUCGCACUAGUGUGGAAUUCUCGGGUGUCAAGG
B8: ENSMUSG00000034801.36|Sos2 (ssRNA)
RNA: GGGAGUUCUACAGUCCGACGAUCGCUUCGAUAUCCGCAUGCUAGCAGAAUUCAAGCCCUCUCUUACCAAAGCUGCCACCAAAGACUUACAAACGGGAGCUUUCCCACCCGCCACUGUAUAGACUGCCUCUGCUGGAAAAUGCAGAAACUCCUCAAUGACCUUGGCCAUAUGUAGUCAUUGACACUGGAAUAGUAUUUGUAAAGGUUUUUAAUUUAUUCAAAAAGACAUAGUAUUUUAGUACUUUUUACAGAAAUGCUACUGAUUAAAUAAGCUCUUAAGAAUUAGUAAACUUGUUGGAUGGCACUCUUGCGGUCGCACUAGUGUGGAAUUCUCGGGUGUCAAGG
B9: ENSMUSG00000043670.328|Diras1 (ssRNA)
RNA: GGGAGUUCUACAGUCCGACGAUCGCUUCGAUAUCCGCAUGCUAUAGCCAGCCCAGGGCCCCCACAGCUGCCACCUGCUCCCAAGCCCCGGGAGUGGCUCCUGGCUGGACAGGGGGUCACAGCCCUUUCUCAGGGACACACCCUGAUAGCACAAUCUCUGGGCCACCCCAGGCUUCUCCUGGCUGGCCUUGCCCAUCCUGGGGAGAACCGGGCUGGGUGGCAGGGGAGGCCGGAGCCCACCCUGGCUGCUGGCCAACCUGCCCAGGCAUCUCUGGUGCUGGGGACCCCGCCAGGCCUCGCUUGCCUCUUGCGGUCGCACUAGUGUGGAAUUCUCGGGUGUCAAGG

In all, about 9,900 sequences were measured (“r (bound/input frequency ratio)”: median about 0.7, highest 2% from about 6.5 on). Only a selection was taken, and the highest values are over-represented in it overall.

Sequence of TDP-43 (Q13148 whole entry): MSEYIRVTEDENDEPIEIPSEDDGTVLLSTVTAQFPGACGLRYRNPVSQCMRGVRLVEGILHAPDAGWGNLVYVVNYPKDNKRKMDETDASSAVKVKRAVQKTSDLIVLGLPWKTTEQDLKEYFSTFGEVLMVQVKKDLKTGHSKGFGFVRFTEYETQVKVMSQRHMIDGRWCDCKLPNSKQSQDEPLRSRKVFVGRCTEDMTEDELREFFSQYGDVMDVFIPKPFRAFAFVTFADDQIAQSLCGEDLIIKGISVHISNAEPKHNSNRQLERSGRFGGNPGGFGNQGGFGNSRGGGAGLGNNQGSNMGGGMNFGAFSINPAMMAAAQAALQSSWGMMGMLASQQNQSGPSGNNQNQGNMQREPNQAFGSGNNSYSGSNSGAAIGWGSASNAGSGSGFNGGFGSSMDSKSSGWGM

This assay addresses TDP-43 (Homo sapiens, UniProt Q13148 1-414). As to the kind of experiment: RNA Bind-n-Seq with designed 260-mer pool; 25 mM Tris-HCl, 150 mM KCl, 3 mM MgCl2, BSA (printed 500 mg/mL), 20 units/mL SUPERase IN; pH not stated; 500 nM RNA pool, 1 h, 4 C; TDP-43 5, 50, 500 nM; high values mean tight binding. As to conditions: protein: recombinant; tags: SBP (GST cleaved off with PreScission; pGEX-GST-SBP). Summed up:
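Binding (R) is the ratio of each oligo's mapped-read-normalized abundance in the bound fraction to its abundance in the input. To obtain it, SBP-tagged recombinant TDP-43 (5, 50 or 500 nM) on streptavidin beads was incubated with 500 nM of an in vitro-transcribed 260-nt 3′ UTR oligo pool for 1 h at 4 °C in 25 mM Tris-HCl, 150 mM KCl, 3 mM MgCl2, BSA and SUPERase IN. The RNA retained after washing was released with biotin, then reverse transcribed, amplified by PCR and sequenced.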
With B1, the binding signal is 0.0419 R (bound/input frequency ratio).

For the molecule B2, the binding signal was 0.895 R (bound/input frequency ratio).

As for B3, the binding signal was 2.03 R (bound/input frequency ratio).

For B4, the binding signal is 1.06 R (bound/input frequency ratio).

B5: the binding signal was 2.21 R (bound/input frequency ratio).

With B6, the binding signal was 0.186 R (bound/input frequency ratio).

As for B7, the binding signal is 4.96 R (bound/input frequency ratio).

For B8, the binding signal was 0.12 R (bound/input frequency ratio).

In the case of B9, the binding signal was 0.177 R (bound/input frequency ratio).

The values are drawn from publication PMC12864922, “TDP-43 directly inhibits mRNA accumulation in neurites through modulation of mRNA stability”.
